What follows are molecules tested on MYLK. Settings: concentration: 1 μM, replicates: in singlicate; n = 1.
With `O=c1cc(N2CCOCC2)nc2n(Cc3cccc(C(F)(F)F)c3)ccn12` [GSK2297543] the “%Inh” value was 18%. For `Nc1nccc(-c2c(-c3ccc(F)cc3)ncn2C2CCN(CC(F)(F)F)CC2)n1` [SB-236560], the “%Inh” value was 1%. In the case of `CN(C(=O)c1ccc(-c2cc(-c3c[nH]nc3-c3ccccn3)ccn2)cc1)C1CCOCC1` [GW810083], the “%Inh” value is reported as 0%. In the case of `NCC(NC(=O)c1cc(-c2cn[nH]c2)c(-c2ccnc3[nH]ccc23)s1)c1ccccc1.O=C(O)C(F)(F)F.O=C(O)C(F)(F)F` (centres unmarked) [GSK1325775], the “%Inh” value is reported as 63%. In the case of `COCCNC(=O)c1ccc(-c2cc(C(=O)NC3CC3)cc(F)c2C)cc1` [GW868318], the “%Inh” value is reported as 29%. For `Fc1ccc(-c2nn3c(OCC(F)(F)F)cccc3c2-c2ccncc2)cc1` [GW514784], the “%Inh” value was 15%. For `C[C@@H](Oc1cc(-n2cnc3ccc(NC(=O)NC(C)(C)C)cc32)sc1C(N)=O)c1ccccc1Cl` [GSK346294], the “%Inh” value was 23%. `Cl.Oc1cccc(Nc2ccnc3cc(-c4ccncc4)ccc23)c1` [GW494601] was tested, and the “%Inh” value was 95.9%. `Cc1cn2c(=O)cc(N3CCOCC3)nc2n1Cc1cccc(Cl)c1Cl` [GSK2334006] was tested, and the “%Inh” value was 8%. With `Cc1cccc(-c2nc(-c3ccc(S(C)(=O)=O)cc3)sc2-c2ccncc2)c1` the “%Inh” value was 6%. `Cc1cccc(-c2nc(Nc3ccc4ncsc4c3)c3ccccc3n2)n1` [GW867588] was tested, and the “%Inh” value was 0%. In the case of `NS(=O)(=O)c1cccc(-c2ccc3ncc(N4CCOCC4)nc3c2)c1` [GSK1535721], the “%Inh” value is reported as 2%. `O=c1cc(N2CCOCC2)nc2n(Cc3cccc4ccccc34)ccn12` [GSK2333389] was tested, and the “%Inh” value was 0%. For `CN1c2ccc(NCc3ccc(F)cc3)cc2-c2c(cnn2C)S1(=O)=O`, the “%Inh” value was 12%. With `O=c1cc(N2CCOCC2)nc2n(Cc3cccc(Cl)c3Cl)c(C3CC3)nn12` [GSK2358994] the “%Inh” value was 14%. For `CSc1ccc(-c2cc3ncnc(SCC(=O)O)c3s2)cc1`, the “%Inh” value was 0%. In the case of `Cc1nnc(-c2ccc(C)c(-c3ccc(C(=O)Nc4ccc(NS(C)(=O)=O)cc4)cc3)c2)o1` [GW702865], the “%Inh” value is reported as 3%. `Cc1nnc(-c2ccc3occ(-c4ccc(C(C)O)cc4)c3c2)o1` (centres unmarked) was tested, and the “%Inh” value was 26%. `O=C(Nc1cccc(-c2nn3ncccc3c2-c2ccnc(Nc3cccc(C(F)(F)F)c3)n2)c1)c1c(F)cccc1F` [GSK299495] was tested, and the “%Inh” value was 11%. For `Cc1ccc(C(=O)NCC(N)=O)cc1-n1c(C)cc(OCc2ccc(F)cc2F)c(Br)c1=O`, the “%Inh” value was 7%.

These molecules were tested on MYO3A. Settings: concentration: 1 μM, replicates: in singlicate; n = 1.
With `Cl.Nc1ncnc2occ(-c3ccc(NC(=O)Nc4cc(C(F)(F)F)ccc4F)cc3)c12` [SB-707548] the “%Inh” value was 96.6%. `Fc1ccc(-c2ncn(CCCN3CCOCC3)c2-c2cccnc2)cc1` [SB-211743] was tested, and the “%Inh” value was 0%. `CCCCCc1nc2c(N)ncnc2n1CCCCC` [SKF-97255] was tested, and the “%Inh” value was 1%. `c1ccc(-c2cc(-c3c[nH]nc3-c3ccccn3)ccn2)cc1` [GW576604] was tested, and the “%Inh” value was 18%. `COc1ccc(Nc2nccc(N3CCC(NC(=O)Nc4cccc(C(C)=O)c4)C3)n2)cc1` (centres unmarked) [GSK1379731] was tested, and the “%Inh” value was 0%. For `CCc1nc(-c2cccc(C)c2)c(-c2ccnc(NCc3ccccc3)c2)s1`, the “%Inh” value was 0%. For `COC(=O)Nc1nc2cc(Oc3ccc(NC(=O)Nc4cc(F)ccc4F)cc3)ccc2[nH]1.Cl` [GW701424], the “%Inh” value was 33%. `CN1c2ccc(CNc3ccc(F)cc3)cc2-c2c(cnn2C)S1(=O)=O` was tested, and the “%Inh” value was 0%. In the case of `O=C(NCCCN1CCOCC1)c1cccc(Nc2nccc(Nc3ccc(Oc4ccccc4)cc3)n2)c1` [GW663929], the “%Inh” value is reported as 35%. `N#Cc1c(N2CCOCC2)sc(-c2ccn[nH]2)c1-c1ccc(Cl)cc1` was tested, and the “%Inh” value was 3%. `O=C1Cc2cc(Nc3nc(NCc4cccc(S(=O)(=O)C(F)(F)F)c4)ncc3C(F)(F)F)ccc2N1` was tested, and the “%Inh” value was 0%. In the case of `[2H]C([2H])(c1cccc(C(F)(F)F)c1C)n1ccn2c(=O)nc(N3CCOCC3)cc12` [GSK2336394], the “%Inh” value is reported as 4%. `COc1cc2c(cc1OCCN1CCN(C)CC1)ncc1c3ccc(C#N)cc3[nH]c21` was tested, and the “%Inh” value was 0%. For `O=c1cc(N2CCOCC2)nc2n(Cc3cccc(C(F)(F)F)c3)ccn12` [GSK2297543], the “%Inh” value was 19%. In the case of `Nc1nccc(-c2c(-c3ccc(F)cc3)ncn2C2CCN(CC(F)(F)F)CC2)n1` [SB-236560], the “%Inh” value is reported as 0%. For `CN(C(=O)c1ccc(-c2cc(-c3c[nH]nc3-c3ccccn3)ccn2)cc1)C1CCOCC1` [GW810083], the “%Inh” value was 0%. For `NCC(NC(=O)c1cc(-c2cn[nH]c2)c(-c2ccnc3[nH]ccc23)s1)c1ccccc1.O=C(O)C(F)(F)F.O=C(O)C(F)(F)F` (centres unmarked) [GSK1325775], the “%Inh” value was 32%. In the case of `COCCNC(=O)c1ccc(-c2cc(C(=O)NC3CC3)cc(F)c2C)cc1` [GW868318], the “%Inh” value is reported as 5%. `Fc1ccc(-c2nn3c(OCC(F)(F)F)cccc3c2-c2ccncc2)cc1` [GW514784] was tested, and the “%Inh” value was 72%. For `C[C@@H](Oc1cc(-n2cnc3ccc(NC(=O)NC(C)(C)C)cc32)sc1C(N)=O)c1ccccc1Cl` [GSK346294], the “%Inh” value was 35%. In the case of `Cl.Oc1cccc(Nc2ccnc3cc(-c4ccncc4)ccc23)c1` [GW494601], the “%Inh” value is reported as 40%. For `Cc1cn2c(=O)cc(N3CCOCC3)nc2n1Cc1cccc(Cl)c1Cl` [GSK2334006], the “%Inh” value was 0%. With `Cc1cccc(-c2nc(-c3ccc(S(C)(=O)=O)cc3)sc2-c2ccncc2)c1` the “%Inh” value was 7%. For `Cc1cccc(-c2nc(Nc3ccc4ncsc4c3)c3ccccc3n2)n1` [GW867588], the “%Inh” value was 0%. In the case of `NS(=O)(=O)c1cccc(-c2ccc3ncc(N4CCOCC4)nc3c2)c1` [GSK1535721], the “%Inh” value is reported as 15%. `O=c1cc(N2CCOCC2)nc2n(Cc3cccc4ccccc34)ccn12` [GSK2333389] was tested, and the “%Inh” value was 0%. `CN1c2ccc(NCc3ccc(F)cc3)cc2-c2c(cnn2C)S1(=O)=O` was tested, and the “%Inh” value was 0%. In the case of `O=c1cc(N2CCOCC2)nc2n(Cc3cccc(Cl)c3Cl)c(C3CC3)nn12` [GSK2358994], the “%Inh” value is reported as 0%. In the case of `CSc1ccc(-c2cc3ncnc(SCC(=O)O)c3s2)cc1`, the “%Inh” value is reported as 0%. In the case of `Cc1nnc(-c2ccc(C)c(-c3ccc(C(=O)Nc4ccc(NS(C)(=O)=O)cc4)cc3)c2)o1` [GW702865], the “%Inh” value is reported as 23%. For `Cc1nnc(-c2ccc3occ(-c4ccc(C(C)O)cc4)c3c2)o1` (centres unmarked), the “%Inh” value was 0%. For `O=C(Nc1cccc(-c2nn3ncccc3c2-c2ccnc(Nc3cccc(C(F)(F)F)c3)n2)c1)c1c(F)cccc1F` [GSK299495], the “%Inh” value was 41%. In the case of `Cc1ccc(C(=O)NCC(N)=O)cc1-n1c(C)cc(OCc2ccc(F)cc2F)c(Br)c1=O`, the “%Inh” value is reported as 14%.

From article PMC5540273 (PLoS ONE, 2017)
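Further: KINOMEscan kinase panel screen.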
